High-throughput results (PubChem BioAssay)
In the library only some 2.4% were active in any assay of this set; here they are far more common.
ANO1 block = blocks the mouse calcium-activated chloride channel TMEM16A. AID 588511. 1.2% of 310,000 active. HEK293 TMEM16A/YFP iodide influx fluorescence, ionomycin. normalized B-score (activity score, 25-100; higher = stronger inhibition) at 10 µM;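 active = ratio plate-corrected score three or more library SD toward inhibition, starting fluorescence score within five deviations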;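 note: score derived from kinetic fluorescence span divided by baseline fluorescence per well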
TMEM16A act = mouse TMEM16A channel activation, primary screen. Q8BHY3. HEK293 TMEM16A/YFP-H148Q/I152L, iodide quench fluorescence; stronger effect = lower value. B-score at 10 µM. 0.3% of 340,000 active;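 active = fluorescence-ratio B-score plate-corrected deviation score at least 3 library SD below zero, with starting fluorescence score within 5 deviations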;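 note: channel opened by trigger with iodide after compound preincubation; score built on the fluorescence ratio of max minus min over baseline; more negative score means more quench and so TMEM16A activation or potentiation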
CHT block = inhibits the human high affinity choline transporter | AID 488975 | Q9GZV3 | 0.86% of 310,000 active | B-score at 10 µM | CHT-expressing cells, membrane potential dye, choline response; stronger effect = lower value;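 active = B-score over 3 SD under the library average, and starting fluorescence ratio not unusually high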;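 note: choline stimulus applied at its EC90 after an EC20 pre-addition; B-score computed on integrated fluorescence ratio after choline addition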
CHT allo act = allosteric activators of human choline transporter CHT; AID 488977; B-score at 10 µM; CHT-expressing cells, membrane potential dye, choline EC20; stronger effect = higher value; LV-AA mutant CHT in HEK293 cells; 0.49% of 310,000 active;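 active = initial fluorescence not abnormally high and integrated response B-score, plate-corrected, over 3 SD above library mean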
TMEM16A reconf = re-confirmation of mouse TMEM16A chloride channel inhibitors. shares compounds with ANO1 block. HEK293 TMEM16A/YFP-H148Q, iodide quench fluorescence; ionomycin added to raise cell calcium. inhibition, % at 10 µM. 39% of 2,300 active. AID 652189;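 active = mean duplicate percent inhibition, scaled so buffer wells are 0 and the reference blocker 100, over three buffer SD above buffer mean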
TMEM16A Ca cntr = counter-screen for TMEM16A inhibitors: effect on calcium mobilization; calcium response (% of ionomycin), % at 10 µM; shares compounds with ANO1 block; 2% of 2,300 active; AID 652231; TMEM16A/YFP HEK293, Fluo4 calcium mobilization;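 active = duplicate-averaged calcium signal over 20% of the ionomycin maximum, relative to buffer baseline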;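 note: each well's signal is peak minus trough fluorescence divided by its pre-addition baseline; 0% = buffer wells and 100% = ionomycin wells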
Parental YFP cnt = counter-screen for TMEM16A inhibitors: effect in parental YFP-HEK293 cells; iodide YFP quench, ionomycin; YFP ratio F(max-min)/F0 at 10 µM; 2,300 tested, under 10 active; shares compounds with ANO1 block; AID 652233;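 active = yellow fluorescent protein signal ratio exceeding the buffer control mean by over 5 SD of those controls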;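 note: ratio is mean of duplicate wells from kinetic YFP trace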
ClC-1 inh = blocks the rat ClC-1 voltage-dependent chloride channel. ratio percent, % at 10 µM. CHO ClC-1-YFP, iodide influx fluorescence quench; iodide control reads 0, buffer control 100. shares compounds with ANO1 block. 2,300 tested, under 10 active. AID 652236;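 active = duplicate-mean ratio percent above the mean of iodide-only control wells, which defines zero, plus 5 of their SD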;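 note: higher percent means stronger block of ClC-1 iodide influx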
Target sequence (P35524 whole entry, looked up): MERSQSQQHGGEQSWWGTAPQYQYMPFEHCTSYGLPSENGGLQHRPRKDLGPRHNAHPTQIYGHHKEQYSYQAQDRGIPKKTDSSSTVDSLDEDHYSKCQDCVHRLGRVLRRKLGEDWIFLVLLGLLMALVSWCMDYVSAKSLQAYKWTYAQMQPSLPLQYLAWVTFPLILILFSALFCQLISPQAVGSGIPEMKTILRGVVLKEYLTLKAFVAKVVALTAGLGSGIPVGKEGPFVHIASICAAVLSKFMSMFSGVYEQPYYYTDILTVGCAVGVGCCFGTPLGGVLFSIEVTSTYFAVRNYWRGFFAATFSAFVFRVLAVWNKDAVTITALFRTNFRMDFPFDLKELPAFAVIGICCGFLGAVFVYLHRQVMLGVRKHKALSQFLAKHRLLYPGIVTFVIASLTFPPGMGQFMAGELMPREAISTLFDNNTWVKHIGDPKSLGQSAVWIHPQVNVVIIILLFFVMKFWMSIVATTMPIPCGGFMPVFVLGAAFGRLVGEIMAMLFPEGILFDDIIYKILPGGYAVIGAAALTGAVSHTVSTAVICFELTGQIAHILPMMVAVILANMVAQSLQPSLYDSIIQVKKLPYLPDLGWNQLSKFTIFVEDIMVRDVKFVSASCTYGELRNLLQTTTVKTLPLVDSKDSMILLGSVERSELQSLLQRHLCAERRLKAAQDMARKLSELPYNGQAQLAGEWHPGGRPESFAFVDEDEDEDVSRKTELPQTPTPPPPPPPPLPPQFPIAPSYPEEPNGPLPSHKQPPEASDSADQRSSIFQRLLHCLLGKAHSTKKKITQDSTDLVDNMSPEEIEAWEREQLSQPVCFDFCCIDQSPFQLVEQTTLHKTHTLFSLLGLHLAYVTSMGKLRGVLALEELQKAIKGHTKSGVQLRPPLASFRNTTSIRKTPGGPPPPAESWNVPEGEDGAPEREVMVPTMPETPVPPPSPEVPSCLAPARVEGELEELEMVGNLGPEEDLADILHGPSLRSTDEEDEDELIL
Numbers without * were called inactive; i = inactive; · = not tested or not shown.

SMILES	ANO1 block	TMEM16A act	CHT block	CHT allo act	TMEM16A reconf	TMEM16A Ca cntr	Parental YFP cnt	ClC-1 inh
CN(C)S(=O)(=O)c1cc(NC(=O)COC(=O)Cc2cccc3ccccc23)ccc1Cl	25*	i	i	i	i	i	-0.94	-4
COc1cccc(CC2(CO)CCN(Cc3ccc4cccc(F)c4n3)CC2)c1	i	i	i	i	·	·	·	·
COc1ccc(-c2nc3cc(NC(=O)Cc4ccc(OC)c(OC)c4)ccc3o2)cc1	100*	i	i	i	i	i	-0.95	-8
COc1cc(C)ccc1OCC(=O)OCC(=O)c1[nH]c(C)c(C(C)=O)c1C	·	i	·	·	·	·	·	·
O=C(N/N=C/c1c[nH]c2ccccc12)C1CC1c1ccccc1 (stereo unspecified)	25*	i	i	i	46%*	i	-0.69	-10
C[C@H](NC(=O)c1ccccc1Cl)C(=O)OC(C(=O)Nc1cc(C(F)(F)F)ccc1Cl)c1ccccc1 (stereo partly specified)	25*	i	i	i	i	i	-1.4	-6
Cc1cc(Cl)ccc1OC(C)C(=O)NCCCCc1ccccc1 (stereo unspecified)	i	i	i	i	·	·	·	·
CC(C)(CC(=O)N1CCN(c2ccc(Cl)cc2)CC1)CC1=NS(=O)(=O)c2ccccc2N1	25*	i	i	i	i	i	-1.1	-8
Cc1cccc(N(Cc2ccccc2)C(=O)C2CCN(C(=O)c3ccccc3C)CC2)c1	·	i	·	·	·	·	·	·
COc1ccc(CCCc2nnc(SCC(=O)Nc3ncc(C)s3)o2)cc1	i	i	i	i	·	·	·	·
O=C(Nc1ccccc1Cl)C1Cc2ccccc2O/C1=N\O (stereo unspecified)	i	i	i	i	·	·	·	·
CCOC(=O)c1ccc(NC(=O)Nc2ccc(Cl)cn2)cc1	i	i	i	i	·	·	·	·
O=C(O)c1ccc(N=C2c3ccccc3-c3ccccc32)cc1	·	i	·	·	·	·	·	·
Cc1ccc(S(=O)(=O)Nc2ccccc2C(=O)Nc2nc(-c3ccc(F)cc3)cs2)cc1	25*	i	i	i	39%*	i	-1.2	-17
Cn1ncc2c(NCc3cccc(C(F)(F)F)c3)c(C(=O)O)cnc21	i	·	i	i	·	·	·	·
COc1c(/C=N/NC(N)=S)c(C)nn1-c1ccccc1	i	i	i	i	·	·	·	·
CC(C)C(=O)N1CCN(c2nc(-c3ccc(Cl)cc3)cs2)CC1	25*	i	i	i	34%*	i	-1.1	-12
CC(=O)Nc1ccc(NC(=O)c2ccccc2Sc2ccc([N+](=O)[O-])cc2Cl)cc1	i	i	i	i	·	·	·	·
CC(=O)c1cccc(NC(=O)c2ccc(CN3CCc4ccccc4C3)cc2)c1	i	i	i	i	20%*	i	-0.96	-11
COc1ccc(N2CCN(C(=O)c3ccc4c(c3)CC(c3ccccc3)OC4=O)CC2)cc1 (stereo unspecified)	·	i	·	·	·	·	·	·
COc1cc(NC(=O)c2ccc(Cl)cc2)c2ncccc2c1	i	i	i	i	·	·	·	·
CCN(CC)CCCCOc1ccccc1OC	100*	i	i	i	i	i	-1.1	-12
Cc1nn(C)c(C(=O)NNC(=O)Nc2cccc(C(F)(F)F)c2)c1Cl	i	i	i	i	·	·	·	·
CC(C)CCN1C(=O)c2ccc(C(=O)Nc3ccccc3C(=O)O)cc2C1=O	25*	i	i	i	i	i	-1.1	-9
CCCCn1c(N)c(N(CCOC)C(=O)CN2c3ccccc3CC2C)c(=O)[nH]c1=O (stereo unspecified)	i	i	i	i	·	·	·	·
COc1cc2c(cc1Cl)C(=O)C(F)(c1ccccc1)C(=O)N2 (stereo unspecified)	i	i	i	i	·	·	·	·
Cc1cc(=O)n2c3ccccc3n(CC(O)CN3CCC(C)CC3)c2c1C#N (stereo unspecified)	·	i	·	·	·	·	·	·
O=C(c1noc2c1CSc1ccccc1-2)N1CCN(c2ccc(Cl)cc2)CC1	25*	i	i	i	i	i	-1.2	-5
